{"source": "PubChem BioAssay AID651650", "about": "(Sanford-Burnham Center for Chemical Genomics, 2012)", "data": [{"target": "Neuropilin-1 (Homo sapiens) (UniProt O14786)", "sequence (O14786 whole entry, looked up)": "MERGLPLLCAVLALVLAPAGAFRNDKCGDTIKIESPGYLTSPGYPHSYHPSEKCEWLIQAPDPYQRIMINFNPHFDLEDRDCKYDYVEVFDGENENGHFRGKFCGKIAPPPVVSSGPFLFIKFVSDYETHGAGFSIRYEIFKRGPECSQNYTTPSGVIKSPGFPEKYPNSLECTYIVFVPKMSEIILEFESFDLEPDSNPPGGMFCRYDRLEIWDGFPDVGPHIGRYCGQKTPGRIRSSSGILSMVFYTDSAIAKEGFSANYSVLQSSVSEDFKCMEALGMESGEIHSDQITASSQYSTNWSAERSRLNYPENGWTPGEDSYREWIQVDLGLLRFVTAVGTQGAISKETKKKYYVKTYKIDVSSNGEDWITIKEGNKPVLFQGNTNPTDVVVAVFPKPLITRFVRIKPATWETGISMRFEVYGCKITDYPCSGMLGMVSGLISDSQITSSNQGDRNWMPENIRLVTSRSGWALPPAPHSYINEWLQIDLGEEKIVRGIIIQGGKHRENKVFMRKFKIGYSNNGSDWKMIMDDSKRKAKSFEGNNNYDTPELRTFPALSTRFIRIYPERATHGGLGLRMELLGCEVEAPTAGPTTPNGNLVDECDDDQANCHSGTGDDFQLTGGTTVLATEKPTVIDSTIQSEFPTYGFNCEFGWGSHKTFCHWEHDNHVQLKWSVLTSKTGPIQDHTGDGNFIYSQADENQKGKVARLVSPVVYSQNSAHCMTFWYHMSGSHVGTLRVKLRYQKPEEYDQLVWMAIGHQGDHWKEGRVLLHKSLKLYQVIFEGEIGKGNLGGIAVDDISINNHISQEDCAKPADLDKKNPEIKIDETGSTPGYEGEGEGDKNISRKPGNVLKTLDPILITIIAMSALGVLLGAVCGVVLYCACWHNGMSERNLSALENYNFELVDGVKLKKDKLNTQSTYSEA", "assay": "blockers of CendR peptide binding to NRP-1 – biochemical, FP and AlphaScreen panel, dose response (AID 651650)", "details": "NRP-1 b1b2 / RPARPAR peptide binding, FP or AlphaScreen; run 1, at 100 µM (top of the series)", "units": {"inhibition": "%"}, "values": [{"molecule": "Cc1ccc(OCC(=O)Nc2ccc(C)c(S(=O)(=O)N3CCCCCC3)c2)c([N+](=O)[O-])n1", "inhibition": 44.6}, {"molecule": "O=C(CSC1CN(C(c2ccccc2)c2ccccc2)C1)N/N=C/c1ccccc1", "inhibition": 53.3}, {"molecule": "CCCCCCCN1C(Nc2ccccc2)=NC[C@@H]1Cc1ccccc1", "inhibition": 24.7}, {"molecule": "CN(C)Cc1cc(C(F)(F)F)ccc1C(O)(c1ccccc1)c1ccccc1", "inhibition": -5.25}]}]}
